# Measured values reported in paper PMC11102866, “Nucleosome-bound NR5A2 structure reveals pioneer factor mechanism by DNA minor groove anchor competition”.
# Numbering of substitutions follows the chain as printed. Names and notes keep the numbering of the source.
# B1: 5 (nucleosome)
# DNA 1: ATCCTGGTCAAGGCCAGTGCCGAGGCCGCTCAATTGGTCGTAGACAGCTCTAGCACCGCTTAAACGCACGTACGCGCTGTCCCCCGCGTTTTAACCGCCAAGGGGATTACTCCCTAGTCTCCAGGCACGTGTCAGATATATACATCCTGTGAT
# DNA 2: ATCACAGGATGTATATATCTGACACGTGCCTGGAGACTAGGGAGTAATCCCCTTGGCGGTTAAAACGCGGGGGACAGCGCGTACGTGCGTTTAAGCGGTGCTAGAGCTGTCTACGACCAATTGAGCGGCCTCGGCACTGGCCTTGACCAGGAT
# modifications: reconstituted with mouse histones H2A, H2B, H3.3 and H4
# B2: 96 (nucleosome)
# DNA 1: ATCCTGGAGAATCCCGGTGCCGAGGCCGCTCAATTGGTCGTAGACAGCTCTAGCACCGCTTAAACGCACGTACGCGCTGTCCCCCGCGTTTTAACCGCTCAAGGCCATACTCCCTAGTCTCCAGGCACGTGTCAGATATATACATCCTGTGAT
# DNA 2: ATCACAGGATGTATATATCTGACACGTGCCTGGAGACTAGGGAGTATGGCCTTGAGCGGTTAAAACGCGGGGGACAGCGCGTACGTGCGTTTAAGCGGTGCTAGAGCTGTCTACGACCAATTGAGCGGCCTCGGCACCGGGATTCTCCAGGAT
# modifications: reconstituted with mouse histones H2A, H2B, H3.3 and H4
# B3: 101 (nucleosome)
# DNA 1: B2 DNA 1 with T99C, C100A, A102G, G104T, C106A, T108G, A109G, T111C, C112A
# DNA 2: B2 DNA 2 with G42T, A43G, T45C, A46C, G48T, C50A, T52C, G54T, A55G
# modifications: reconstituted with mouse histones H2A, H2B, H3.3 and H4
# B4: 97 (nucleosome)
# DNA 1: B2 DNA 1 with T99C, C100T, A101C, G103A, C105G, A107C, T108A
# DNA 2: B2 DNA 2 with A46T, T47G, G49C, C51T, T53G, G54A, A55G
# modifications: reconstituted with mouse histones H2A, H2B, H3.3 and H4
# B5: 98 (nucleosome)
# DNA 1: B2 DNA 1 with T99C, C100A, A101T, A102C, G103A, G104A, C105G, C106G, A107C, T108C
# DNA 2: B2 DNA 2 with A46G, T47G, G48C, G49C, C50T, C51T, T52G, T53A, G54T, A55G
# modifications: reconstituted with mouse histones H2A, H2B, H3.3 and H4
# B6: 99 (nucleosome)
# DNA 1: ATCCTGGAGAATCCCGGTGCCGAGGCCGCTCAATTGGTCGTAGACAGCTCTAGCACCGCTTAAACGCACGTACGCGCTGTCCCCCGCGTTTTAACCGCCAATCAAGGCCATCCCTAGTCTCCAGGCACGTGTCAGATATATACATCCTGTGAT
# DNA 2: ATCACAGGATGTATATATCTGACACGTGCCTGGAGACTAGGGATGGCCTTGATTGGCGGTTAAAACGCGGGGGACAGCGCGTACGTGCGTTTAAGCGGTGCTAGAGCTGTCTACGACCAATTGAGCGGCCTCGGCACCGGGATTCTCCAGGAT
# modifications: reconstituted with mouse histones H2A, H2B, H3.3 and H4
# B7: 100 (nucleosome)
# DNA 1: B6 DNA 1 with T102G, C103T, A104C, G106A, C108G, A110C, T111A
# DNA 2: B6 DNA 2 with A43T, T44G, G46C, C48T, T50G, G51A, A52C
# modifications: reconstituted with mouse histones H2A, H2B, H3.3 and H4
# Assays:
# [1] = molecular target: mouse Nr5a2 wild type;histone octamer (Mus musculus;, UniProt P45448;C0HKE1;Q6ZWY9;P84244;P62806 1-560;2-130;2-126;2-136;2-103, |); assay: SeEN-seq (EMSA of nucleosome library followed by sequencing); 1.2 uM mouse Nr5a2; 20 mM Tris-HCl pH 7.5, 120 mM NaCl, 1 mM MgCl2, 10 uM ZnCl2, 1 mM DTT, 100 ug/ml BSA, room temperature, 30 min; 0.1 uM nucleosome library; high values mean tight binding
# [2] = molecular target: NR5A2 wild type;histone octamer (Homo sapiens;, UniProt O00482;C0HKE1;Q6ZWY9;P84244;P62806 1-541;2-130;2-126;2-136;2-103, |); assay: SeEN-seq (EMSA of nucleosome library followed by sequencing); 0.8 uM human NR5A2; 20 mM Tris-HCl pH 7.5, 120 mM NaCl, 1 mM MgCl2, 10 uM ZnCl2, 1 mM DTT, 100 ug/ml BSA, room temperature, 30 min; 0.1 uM nucleosome library; high values mean tight binding
Binder,binding signal [1],binding signal [2]
B1,"1.14 log2 enrichment (bound/unbound, relative to Widom 601)",
B2,"1.04 log2 enrichment (bound/unbound, relative to Widom 601)","1.16 log2 enrichment (bound/unbound, relative to Widom 601)"
B3,"1.47 log2 enrichment (bound/unbound, relative to Widom 601)","2.38 log2 enrichment (bound/unbound, relative to Widom 601)"
B4,"0.636 log2 enrichment (bound/unbound, relative to Widom 601)","0.742 log2 enrichment (bound/unbound, relative to Widom 601)"
B5,"0.557 log2 enrichment (bound/unbound, relative to Widom 601)","0.701 log2 enrichment (bound/unbound, relative to Widom 601)"
B6,"0.468 log2 enrichment (bound/unbound, relative to Widom 601)","0.545 log2 enrichment (bound/unbound, relative to Widom 601)"
B7,"0.488 log2 enrichment (bound/unbound, relative to Widom 601)","0.655 log2 enrichment (bound/unbound, relative to Widom 601)"
